Screening data (PubChem BioAssay)
Compounds with a hit are over-represented: about 4% of the library has one in this group of screens.
CF NFkB block = inhibitors of cystic fibrosis induced NF-kB. KKLEB NF-kB-GFP reporter, PAF-induced, GFP fluorescence overnight. inhibition, % at 5 µM. actives 0.86% (n = 360,000);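 active means at least 50% inhibition at 5 µM, scaled per plate between neutral and stimulator controls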;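 further: PAF is a Pseudomonas aeruginosa culture filtrate used as stimulus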
TROY NFkB inh = TROY signaling inhibition; Q293 LMP1-TROYcd NF-kB luciferase reporter, 4 h; inhibition, % at 10 µM; actives 0.98% (n = 360,000); AID 1347056;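 active means compounds whose plate-normalised and pattern-corrected inhibition of the luciferase reporter signal at the single screening dose is 50% or more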
TWEAK Fn14 block = blocks TWEAK-Fn14 interaction in a reporter cell assay. TWEAK-stimulated Fn14 reporter cells, luciferase luminescence, 8 h. inhibition, % at 10 µM. actives 2% (n = 360,000); in the data active means inhibition above about 50%
KKLEB cytotox = CF airway cell cytotoxicity counter-screen; activity change (cytotoxicity), % at 5 µM; actives 0.36% (n = 360,000); KKLEB CF airway cells viability, ATPlite luminescence, overnight; stronger effect = lower value; cells stimulated with P. aeruginosa culture filtrate;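 active means corrected activity change at or below -50% at 5 µM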
HIF-2a block = inhibitors of HIF-2a. 786-0 RCC cells HIF-2a reporter, luciferase luminescence, overnight. inhibition, % at 18.8 µM. actives 0.72% (n = 360,000);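 active means inhibition of the luminescence signal of 40% or more relative to plate controls, in a single-dose primary screen at 18.75 µM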
Peg3 prom inh = inhibitors of Peg3 promoter | inhibition, % at 20 µM | HeLa PEG-Prom luciferase reporter, luminescence, overnight | actives 1.7% (n = 360,000) | AID 588405;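 active means inhibition of at least 50% at 20 µM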
Hits are given with their value; – = inactive; · = no result shown.

SMILES	CF NFkB block	TROY NFkB inh	TWEAK Fn14 block	KKLEB cytotox	HIF-2a block	Peg3 prom inh
CCOc1ccc2c(c1)C(C)=CC(C)(C)N2	–	–	–	–	–	–
CC1CCCN(CCCNC(=O)c2ccc3c(c2)N(Cc2cccc(Cl)c2)C(=O)c2ccccc2S3=O)C1 (configuration not stated)	–	–	–	–	–	56.8
CS(=O)(=O)N(CCC#N)Cc1ccc(/C=C2\C(=O)Nc3ccccc32)o1	50	–	–	–	–	–
Cc1cccc(NC(=O)c2ccc3c(=O)n4c(nc3c2)CCCCC4)n1	–	–	57.1	–	–	–
Cc1nn(CC(=O)NCCCN2CCN(Cc3ccccc3)CC2)c(=O)c2cc(-c3ccccc3)nn12	–	–	–	–	–	–
COc1ccc(N=C(C)C2=C(O)c3ccccc3C2=O)cc1	–	–	63	–	–	–
CCCCCCCC(=O)OCC(=O)[C@@]1(O)CC[C@H]2[C@@H]3CCC4=CC(=O)CC[C@]4(C)[C@H]3[C@@H](O)C[C@@]21C	61.3	–	–	–	–	–
CC(=O)c1cccc(OCCN2C(=O)NC(C)(C)C2=O)c1	–	58	–	–	–	–
Cc1c(C(=O)N(Cc2ccccc2)C(C)C)oc2ccc(S(=O)(=O)N3CCOCC3)cc12	–	–	–	–	–	51
Cc1cc(C(C)(C)C)oc1C(=O)NCCCNC(=O)c1oc(C(C)(C)C)cc1C	–	·	74.1	–	–	–
Cc1ccc(NC2=Nc3ccccc3CC2)cc1	–	61	72	–	–	–
C=CCC[C@H](Cc1ccc(F)cc1)C(=O)OC[C@H](Cc1c[nH]c2ccccc12)NC(=O)[C@@H](CC=C)CC(=O)N(CCO)Cc1ccccc1	–	–	60.0	–	–	53.5
O=C(NC1CCCCC1)C(c1cccnc1)N(C(=O)CCl)c1ccc(F)cc1 (configuration not stated)	–	–	–	–	–	68.6
OCC1OC(n2cnc3c(NCc4ccccc4O)ncnc32)C(O)C1O (configuration not stated)	–	–	59.4	-53.6	–	70.7
O=C(CCc1nnc(Cc2c[nH]c3ccccc23)o1)NCCC1CCCCO1 (configuration not stated)	–	–	–	–	–	–
COc1ccc2oc(C(=O)Nc3ccc(C)cn3)c(C)c2c1	–	–	–	–	–	–
COc1ccc(O[C@@H]2O[C@H](COC(C)=O)[C@@H](OC(C)=O)[C@H](OC(C)=O)[C@H]2NC(C)=O)cc1	–	–	–	–	–	79
O=C(c1ccco1)n1c(=S)nc2ccccn21	–	–	–	–	–	–
O=C(c1ccco1)N1CCN(c2ncnc3scc(-c4cccs4)c23)CC1	–	–	–	–	–	53.4
O=C(Nc1ccc(Cl)c(Cl)c1)Nc1nnc(CSc2ccccc2)s1	73	–	–	-56	–	–
CCOCCCNC(=O)/C=C1\Sc2ccccc2N(Cc2ccccc2F)C1=O	–	–	–	–	–	–
O=C(Nc1nnc([C@@H]2C[C@H](O)[C@@H](CO)O2)s1)Nc1ccccc1F	–	–	–	–	–	–
CCC1(c2ccccc2)NC(=O)N(CC(=O)Nc2ccc(OC)nc2)C1=O (configuration not stated)	–	–	–	–	–	–
S=c1[nH]nc(-c2cc(-c3ccccc3)n[nH]2)n1/N=C/C(Br)=C/c1ccccc1	104.4	–	75.4	-76.9	–	107.9
CN(C)C1(CNC(=O)C2CCC(=O)N(CCc3ccc(Cl)cc3)C2)CCCCC1 (configuration not stated)	–	–	–	–	–	–
SMILES	CF NFkB block	TROY NFkB inh	TWEAK Fn14 block	KKLEB cytotox	HIF-2a block	Peg3 prom inh
Cc1ccc(F)cc1-c1cc(C(=O)NCc2cc(C(F)(F)F)cc(C(F)(F)F)c2)[nH]n1	–	53.0	–	–	–	–
CC(C)Cn1nc(NC(=O)c2cccs2)c2cc3ccccc3nc21	–	–	–	–	–	–
Cc1cccn2c(=O)c3cc(C(=O)NC4CCCCC4)c(=N)n(Cc4ccccc4)c3nc12	–	–	–	–	–	54
Cc1ccc(OCC(=O)c2c(O)c3ccccc3oc2=O)cc1C	–	61.8	–	–	–	–
CCOc1ccc(NC(=O)CN(C)C(=O)c2cc(C)on2)cc1OCC	–	–	–	–	–	–
CC(C)N(C)c1ncnc2c1ncn2[C@H]1CN(Cc2ccc3c(c2)OCO3)C[C@@H](CO)O1	–	–	–	–	–	–
COc1ccc(NC(=S)N2CCC3CC2c2cc(-c4ccc5c(c4)OCO5)ccc23)c(OC)c1 (configuration not stated)	–	–	–	–	–	–
CN(CC(=O)Nc1ccc(Br)cc1)Cc1ccccc1	–	–	–	–	–	–
CN(C)CCN(C)Cc1ccccc1Sc1cccc2ccccc12	–	–	–	–	–	102.3
Cc1ccc(S(=O)(=O)n2nc(OC(=O)c3c(-c4ccccc4Cl)noc3C)cc2N)cc1	–	–	–	–	–	–
COc1ccc(C(=O)NCC(=O)OCCOc2ccc(Cl)cc2)cc1OC	–	–	–	–	–	–
Nc1ccc(O)cc1C(=O)OCC(=O)c1ccc(C2CCCCC2)cc1	–	–	102	–	–	–
Cc1ccc(NC(=O)CSc2nnc(C3CC3)n2C)cc1S(=O)(=O)N1CCCCC1	–	–	–	–	–	–
CCCCCC(=O)Nc1ccc(-c2csc(C)n2)cc1	–	–	–	–	–	–
CNCc1ccccc1Sc1cccc2ccccc12	–	–	–	–	–	–
CCN1CCN(Cc2ccc(NC(=O)Nc3ccccc3)cc2)CC1	–	53	60	–	–	–
COc1ccc(CCNC(=O)c2ccc(CSc3ccc(Cl)cc3)o2)cc1OC	·	–	67.6	·	–	·
CCOc1ccc(-c2nc(-c3cccnc3)no2)cc1	–	–	67.4	–	–	–
O=C(N/N=C/c1ccco1)c1cc(-c2cccc(Br)c2)nc2ccccc12	–	–	77	–	–	–
C=CCn1c(SCc2ccc(C(=O)O)cc2)nc2sc(C)c(C)c2c1=O	–	–	–	–	–	–
CN(C)CCN(C(=O)CCS(=O)(=O)c1ccccc1)c1nc2c(F)cccc2s1	–	–	–	–	–	–
CSc1nc(N2CCOCC2)c2c(c1C#N)CCCCC2	–	–	93	–	–	–
Nc1c(S(=O)(=O)c2cccs2)c2nc3ccccc3nc2n1Cc1ccccc1	–	–	–	–	–	–
